# From PubChem BioAssay (NCI)
# About 79,000 compounds went through this panel and 15% of them were active in at least one assay; those are over-represented in the sample as a whole. A number with no mark means an inactive call. Activity calls are given as the source filed them. Cut-off read from the data, not from the text of the source: active = growth inhibition above about 70%; inactive = the rest.
# Tests used:
# [1] = NCI Yeast Anticancer Drug Screen. Data for the rad52 strain (AID 147);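 note: 0% = growth of vehicle-treated control cultures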; conditions: S. cerevisiae rad52 mutant growth inhibition, hits give high values
# In short: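 The repair-mutant yeast strain was incubated with compounds, then growth was read and inhibition derived relative to vehicle.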
# [2] = NCI Yeast Anticancer Drug Screen. Data for the wt1 strain (AID 149);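 note: 0% = growth of vehicle-treated wt1 cultures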; conditions: S. cerevisiae wt1 strain (SPY 50644) growth inhibition, hits give high values
# In short: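 wt1 strain grown with compound or vehicle; inhibition taken from the growth difference.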
# [3] = NCI Yeast Anticancer Drug Screen. Data for the rad50EPP+ strain (AID 151);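 note: 0% = growth of vehicle-treated control cultures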; conditions: S. cerevisiae rad50 mutant strain, hits give high values
# In short: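 Vehicle-normalised growth inhibition; rad50EPP+ yeast strain, altered in DNA damage repair, compound-treated.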
# [4] = NCI Yeast Anticancer Drug Screen. Data for the mgt1 strain (AID 153); conditions: S. cerevisiae mgt1 mutant growth inhibition, hits give high values
# In short: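 Vehicle-normalized growth inhibition is determined in mgt1 yeast, a strain selected for a defined alteration in DNA repair or cell cycle control.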
# [5] = NCI Yeast Anticancer Drug Screen. Data for the rad50 strain (AID 155);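 note: 0% = growth of vehicle-only cultures of the same strain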; conditions: S. cerevisiae rad50 strain growth inhibition, hits give high values
# In short: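 DNA repair mutant yeast, compound exposure, growth read-out; inhibition is taken relative to vehicle.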
# [6] = NCI Yeast Anticancer Drug Screen. Data for the mec2-1 strain (AID 157); conditions: S. cerevisiae mec2-1 strain, hits give high values
# In short: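 Mutant yeast (mec2-1) grown with compound; growth inhibition relative to vehicle control reported.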
# [7] = NCI Yeast Anticancer Drug Screen. Data for the rad14 strain (AID 159);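 note: 0% = growth of vehicle-treated control cultures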; conditions: S. cerevisiae rad14 strain growth inhibition, hits give high values
# In short: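 DNA repair-defective yeast, compound-exposed; % growth inhibition derived by comparison with vehicle-treated controls.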
# [8] = NCI Yeast Anticancer Drug Screen. Data for the sgs1 mgt1 strain (AID 161);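 note: 0% = growth of cultures given vehicle only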; conditions: S. cerevisiae sgs1 mgt1 strain, hits give high values
# In short: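 Compounds are added to genetically altered yeast, and growth is compared with cultures given vehicle alone to give percent inhibition.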
# [9] = NCI Yeast Anticancer Drug Screen. Data for the CLN2oe strain (AID 163);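 note: 0% = growth of vehicle-only control cultures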; conditions: S. cerevisiae CLN2oe strain, hits give high values
# In short: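 Compounds are applied to yeast harbouring a defined cell-cycle control change; reduced growth compared with vehicle-treated controls gives the value.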
# [10] = NCI Yeast Anticancer Drug Screen. Data for the cln2 rad14 strain (AID 165);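 note: 0% = growth equal to vehicle treated cultures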; conditions: S. cerevisiae cln2 rad14 strain, hits give high values
# In short: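 Readout is yeast growth inhibition versus vehicle-treated controls, using a strain with cln2 and rad14 alterations exposed to compound.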
# [11] = NCI Yeast Anticancer Drug Screen. Data for the bub3 strain (AID 167); conditions: S. cerevisiae bub3 mutant strain, hits give high values
# In short: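 In this screen, a yeast mutant lacking normal mitotic checkpoint function is challenged with compound. Relative growth versus vehicle gives the inhibition value.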
# [12] = NCI Yeast Anticancer Drug Screen. Data for the wt2 strain (AID 169);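 note: 0% = growth of vehicle-treated yeast cultures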; conditions: S. cerevisiae wt2 strain growth inhibition, hits give high values
# In short: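 Against vehicle-treated controls, the growth of yeast exposed to each compound was compared, and the inhibition was recorded.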
# [13] = NCI Yeast Anticancer Drug Screen. Data for the mlh1 strain (AID 171);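 note: 0% = growth of vehicle-treated control cultures of the same strain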; conditions: S. cerevisiae mlh1 strain growth inhibition, hits give high values
# In short: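 Measured: yeast growth. Reference: vehicle-treated controls. Organism: strain with a defined alteration affecting DNA damage repair or cell cycle control, treated with compound.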
# [14] = NCI Yeast Anticancer Drug Screen. Data for the sgs1 strain (AID 173);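 note: 0% = growth of vehicle-only control cultures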; conditions: S. cerevisiae sgs1 mutant, hits give high values
# In short: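 Each compound was added to cultures of the altered yeast strain. Growth was recorded, and inhibition was derived by comparison with vehicle controls.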
# [15] = NCI Yeast Anticancer Drug Screen. Data for the mlh1 rad18 strain (AID 175); conditions: S. cerevisiae mlh1 rad18 strain growth inhibition, hits give high values
# In short: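 Genetically defined yeast (DNA repair-deficient) exposed to compounds; growth inhibition determined relative to vehicle.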
# [16] = NCI Yeast Anticancer Drug Screen. Data for the rad18 strain (AID 177); conditions: S. cerevisiae rad18 mutant growth inhibition, hits give high values
# In short: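 Vehicle-treated cultures served as the baseline for scoring compound-induced growth inhibition in DNA-repair-mutant yeast.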
# [17] = at 5.0 µM (retest, dose inferred, filed as 0.5)
# [18] = at 50.0 µM (retest, dose inferred, filed as 5.0)
compound,measurement,setting,value
O=Cc1ccc(C(F)(F)F)cc1.[C-]#[O+].[C-]#[O+].[C-]#[O+].[Cr],growth inhibition,[1]; at 1.2 µM,9%
same,growth inhibition,[1]; at 3.7 µM,17%
same,growth inhibition,[1]; at 11.0 µM,39%
same,growth inhibition,[1]; at 33.0 µM,65%
same,growth inhibition,[1]; at 100.0 µM,70% (active)
same,growth inhibition,[2]; at 1.2 µM,0%
same,growth inhibition,[2]; at 3.7 µM,2%
same,growth inhibition,[2]; at 11.0 µM,8%
same,growth inhibition,[2]; at 33.0 µM,15%
same,growth inhibition,[2]; at 100.0 µM,17%
same,growth inhibition,[3]; at 1.2 µM,12%
same,growth inhibition,[3]; at 3.7 µM,20%
same,growth inhibition,[3]; at 11.0 µM,37%
same,growth inhibition,[3]; at 33.0 µM,46%
same,growth inhibition,[3]; at 100.0 µM,33%
same,growth inhibition,[4]; at 1.2 µM,1%
same,growth inhibition,[4]; at 3.7 µM,1%
same,growth inhibition,[4]; at 11.0 µM,20%
same,growth inhibition,[4]; at 33.0 µM,11%
same,growth inhibition,[4]; at 100.0 µM,17%
same,growth inhibition,[5]; at 1.2 µM,6%
same,growth inhibition,[5]; at 3.7 µM,11%
same,growth inhibition,[5]; [17],3%
same,growth inhibition,[5]; at 11.0 µM,23%
same,growth inhibition,[5]; at 33.0 µM,38%
same,growth inhibition,[5]; [18],75% (active)
same,growth inhibition,[5]; at 50.0 µM,67.8%
same,growth inhibition,[5]; at 100.0 µM,40%
same,growth inhibition,[6]; at 1.2 µM,5%
same,growth inhibition,[6]; at 3.7 µM,2%
same,growth inhibition,[6]; [17],-7%
same,growth inhibition,[6]; at 11.0 µM,5%
same,growth inhibition,[6]; at 33.0 µM,8%
same,growth inhibition,[6]; [18],47%
same,growth inhibition,[6]; at 50.0 µM,61.6%
same,growth inhibition,[6]; at 100.0 µM,14%
same,growth inhibition,[7]; at 1.2 µM,6%
same,growth inhibition,[7]; at 3.7 µM,8%
same,growth inhibition,[7]; at 11.0 µM,15%
same,growth inhibition,[7]; at 33.0 µM,30%
same,growth inhibition,[7]; at 100.0 µM,30%
same,growth inhibition,[8]; [17],-18%
same,growth inhibition,[8]; [18],81% (active)
same,growth inhibition,[8]; at 50.0 µM,78.5% (active)
same,growth inhibition,[9]; at 1.2 µM,0%
same,growth inhibition,[9]; at 3.7 µM,-2%
same,growth inhibition,[9]; at 11.0 µM,2%
same,growth inhibition,[9]; at 33.0 µM,15%
same,growth inhibition,[9]; at 100.0 µM,23%
same,growth inhibition,[10]; [17],-15%
same,growth inhibition,[10]; [18],58%
same,growth inhibition,[10]; at 50.0 µM,63.6%
same,growth inhibition,[11]; at 1.2 µM,-7%
same,growth inhibition,[11]; at 3.7 µM,-1%
same,growth inhibition,[11]; [17],-18%
same,growth inhibition,[11]; at 11.0 µM,12%
same,growth inhibition,[11]; at 33.0 µM,21%
same,growth inhibition,[11]; [18],-7%
same,growth inhibition,[11]; at 50.0 µM,66.2%
same,growth inhibition,[11]; at 100.0 µM,31%
same,growth inhibition,[12]; at 1.2 µM,3%
same,growth inhibition,[12]; at 3.7 µM,8%
same,growth inhibition,[12]; at 11.0 µM,23%
same,growth inhibition,[12]; at 33.0 µM,39%
same,growth inhibition,[12]; at 100.0 µM,33%
same,growth inhibition,[13]; at 1.2 µM,-1%
same,growth inhibition,[13]; at 3.7 µM,-4%
same,growth inhibition,[13]; at 11.0 µM,7%
same,growth inhibition,[13]; at 33.0 µM,8%
same,growth inhibition,[13]; at 100.0 µM,7%
same,growth inhibition,[14]; at 1.2 µM,12%
same,growth inhibition,[14]; at 3.7 µM,11%
same,growth inhibition,[14]; at 11.0 µM,40%
same,growth inhibition,[14]; at 33.0 µM,62%
same,growth inhibition,[14]; at 100.0 µM,64%
same,growth inhibition,[15]; [17],11%
same,growth inhibition,[15]; [18],78% (active)
same,growth inhibition,[15]; at 50.0 µM,63.3%
same,growth inhibition,[16]; at 1.2 µM,1%
same,growth inhibition,[16]; at 3.7 µM,3%
same,growth inhibition,[16]; at 11.0 µM,20%
same,growth inhibition,[16]; at 33.0 µM,40%
same,growth inhibition,[16]; at 100.0 µM,62%
COC(=O)C1=C(C(=O)OC)C2OC1c1cc3ccccc3cc12,growth inhibition,[1]; at 1.2 µM,21%
same,growth inhibition,[1]; at 3.7 µM,33%
same,growth inhibition,[1]; at 11.0 µM,79% (active)
same,growth inhibition,[1]; at 33.0 µM,97% (active)
same,growth inhibition,[1]; at 100.0 µM,98% (active)
same,growth inhibition,[2]; at 1.2 µM,7%
same,growth inhibition,[2]; at 3.7 µM,14%
same,growth inhibition,[2]; at 11.0 µM,37%
same,growth inhibition,[2]; at 33.0 µM,97% (active)
same,growth inhibition,[2]; at 100.0 µM,99% (active)
same,growth inhibition,[3]; at 1.2 µM,34%
same,growth inhibition,[3]; at 3.7 µM,57%
same,growth inhibition,[3]; at 11.0 µM,79% (active)
same,growth inhibition,[3]; at 33.0 µM,93% (active)
same,growth inhibition,[3]; at 100.0 µM,96% (active)
same,growth inhibition,[4]; at 1.2 µM,27%
same,growth inhibition,[4]; at 3.7 µM,44%
same,growth inhibition,[4]; at 11.0 µM,93% (active)
same,growth inhibition,[4]; at 33.0 µM,99% (active)
same,growth inhibition,[4]; at 100.0 µM,99% (active)
same,growth inhibition,[5]; at 1.2 µM,18%
same,growth inhibition,[5]; at 3.7 µM,37%
same,growth inhibition,[5]; [17],76% (active)
same,growth inhibition,[5]; at 11.0 µM,76% (active)
same,growth inhibition,[5]; at 33.0 µM,97% (active)
same,growth inhibition,[5]; [18],100% (active)
same,growth inhibition,[5]; at 50.0 µM,99.6% (active)
same,growth inhibition,[5]; at 100.0 µM,98% (active)
same,growth inhibition,[6]; at 1.2 µM,59%
same,growth inhibition,[6]; at 3.7 µM,58%
same,growth inhibition,[6]; [17],58%
same,growth inhibition,[6]; at 11.0 µM,86% (active)
same,growth inhibition,[6]; at 33.0 µM,99% (active)
same,growth inhibition,[6]; [18],100% (active)
same,growth inhibition,[6]; at 50.0 µM,99.6% (active)
same,growth inhibition,[6]; at 100.0 µM,99% (active)
same,growth inhibition,[7]; at 1.2 µM,18%
same,growth inhibition,[7]; at 3.7 µM,24%
same,growth inhibition,[7]; at 11.0 µM,66%
same,growth inhibition,[7]; at 33.0 µM,99% (active)
same,growth inhibition,[7]; at 100.0 µM,99% (active)
same,growth inhibition,[8]; [17],92% (active)
same,growth inhibition,[8]; [18],100% (active)
same,growth inhibition,[8]; at 50.0 µM,99.7% (active)
same,growth inhibition,[9]; at 1.2 µM,45%
same,growth inhibition,[9]; at 3.7 µM,50%
same,growth inhibition,[9]; at 11.0 µM,80% (active)
same,growth inhibition,[9]; at 33.0 µM,97% (active)
same,growth inhibition,[9]; at 100.0 µM,99% (active)
same,growth inhibition,[10]; [17],16%
same,growth inhibition,[10]; [18],99% (active)
same,growth inhibition,[10]; at 50.0 µM,99.4% (active)
same,growth inhibition,[11]; at 1.2 µM,75% (active)
same,growth inhibition,[11]; at 3.7 µM,87% (active)
same,growth inhibition,[11]; [17],64%
same,growth inhibition,[11]; at 11.0 µM,89% (active)
same,growth inhibition,[11]; at 33.0 µM,99% (active)
same,growth inhibition,[11]; [18],99% (active)
same,growth inhibition,[11]; at 50.0 µM,99.4% (active)
same,growth inhibition,[11]; at 100.0 µM,99% (active)
